From PubChem BioAssay (Tox21) come the findings set out here.

Test [1] is described as follows: Human pregnane X receptor (PXR) small molecule agonists, qHTS cell viability counter screen (AID 1346977). Further: nearly all actives have a fitted effect of over 50% in size. Further: potency means the concentration at half of the fitted maximal effect. An outline of the steps:
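PXR-Luc HepG2 cells in medium with 5% charcoal-stripped FBS were pre-incubated 5hr, then exposed to compounds for 24hr at 37C. Viability was read in the same wells by CellTiter-Fluor fluorescence, reagent added after 23hr with a 1hr incubation.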
For orientation: qHTS replaces the single test concentration by a dilution series.

The nature of test [2]: Caspase-3/7 induction in HepG2 cells by small molecules, qHTS assay (AID 1346978). Further: nearly all actives have a fitted effect of over 15% in size. Summed up: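 Wild-type HepG2 cells (2,000/well) were settled 5 h at 37 C, 5% CO2, then exposed to compounds in DMSO for 17 h. Caspase-3/7 activity was read by luminescence 30 min after adding Caspase-Glo 3/7 reagent at room temperature.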
Test [3] is described as follows: Caspase-3/7 induction in CHO-K1 cells by small molecules, qHTS cell viability counter screen (AID 1346979). Further: nearly all actives have a fitted effect of over 35% in size. Further: potency means the concentration at half of the fitted maximal effect. Summed up: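 Wild-type CHO-K1 cells were seeded at 1,500 per well, rested 5hr at 37 C, then exposed to compounds in DMSO. After 16hr, CellTiter-Fluor reagent was added and fluorescence read 1hr later as the viability measure.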
Test [4] in a line: Caspase-3/7 induction in HepG2 cells by small molecules, qHTS cell viability counter screen (AID 1346981). Further: series mostly up to about 92 µM; nearly all actives have a fitted effect of over 30% in size. An outline of the steps: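 HepG2, WT, 2,000 cells/well; 5 hr pre-incubation 37 C/5% CO2; compound pin-transferred from DMSO; 16 hr exposure; CellTiter-Fluor, 1 hr; fluorescence read.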
The target in test [5] is Nuclear receptor subfamily 1 group I member 2 (Homo sapiens) (UniProt O75469). Briefly: Human pregnane X receptor (PXR) small molecule agonists, qHTS assay (AID 1346982). Further: nearly all actives have a fitted effect of over 35% in size. Further: potency means the concentration at half of the fitted maximal effect. Summed up:
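Luciferase signal from ONE-Glo (30 min, room temperature) measured activation of hPXR-driven CYP3A4 reporter expression in PXR-Luc HepG2 cells treated with compounds for 24 hr at 37 C.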

Test [6] addresses Cytochrome P450 2D6 (Homo sapiens) (UniProt P10635). Briefly: Cytochrome P450 Family 2 Subfamily D Member 6 (CYP2D6) small molecule antagonists: luciferase reporter qHTS assay (AID 1671196). Further: nearly all actives have a fitted effect of over 50% in size. Further: potency means the concentration at half of the fitted maximal effect. On activity change, negative = inhibition: series mostly up to about 120 µM. An outline of the steps:
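Read-out is luminescence from luciferin formed by CYP2D6 turnover of a proluciferin substrate, recorded as relative luminescence units. Reactions ran 1 h at room temperature after NADPH regeneration solution was added.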

In test [7] the target is Cytochrome P450 2C19 (Homo sapiens) (UniProt P33261). In words: Cytochrome P450 Family 2 Subfamily C Member 19 (CYP2C19) small molecule antagonists: luciferase reporter qHTS assay (AID 1671197). Further: nearly all actives have a fitted effect of over 65% in size. Further: potency means the concentration at half of the fitted maximal effect. On activity change, negative = inhibition: series mostly up to about 120 µM. An outline of the steps: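 Relative luminescence units recorded 20 min after the detection reagent stopped a 1 h, 37C CYP2C19 reaction on proluciferin substrate, which was started by NADPH regeneration following 10 min room-temperature compound preincubation; ketoconazole positive control.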
Sequence of Cytochrome P450 2C19 (Homo sapiens) (P33261 whole entry, looked up): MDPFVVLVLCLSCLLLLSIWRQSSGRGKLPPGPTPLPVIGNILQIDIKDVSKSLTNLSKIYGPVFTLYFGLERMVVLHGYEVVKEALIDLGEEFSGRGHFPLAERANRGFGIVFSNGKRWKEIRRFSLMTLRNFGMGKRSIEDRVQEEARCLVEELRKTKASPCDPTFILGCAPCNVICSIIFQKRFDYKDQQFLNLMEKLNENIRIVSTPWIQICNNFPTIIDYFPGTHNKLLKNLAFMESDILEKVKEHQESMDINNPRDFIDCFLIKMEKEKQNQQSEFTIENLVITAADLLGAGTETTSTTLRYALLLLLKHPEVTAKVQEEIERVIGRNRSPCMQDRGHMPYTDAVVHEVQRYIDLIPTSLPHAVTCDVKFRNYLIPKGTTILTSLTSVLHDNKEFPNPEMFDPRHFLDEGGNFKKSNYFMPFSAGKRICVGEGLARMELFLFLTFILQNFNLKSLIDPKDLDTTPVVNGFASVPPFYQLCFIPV
(Reporter assays use an easily measured gene product as a stand-in for the process of interest.)

The target in test [8] is Cytochrome P450 2C9 (Homo sapiens) (UniProt P11712). Briefly: Cytochrome P450 Family 2 Subfamily C Member 9 (CYP2C9) small molecule antagonists: luciferase reporter qHTS assay (AID 1671198). Further: nearly all actives have a fitted effect of over 50% in size. Further: potency means the concentration at half of the fitted maximal effect. On activity change, negative = inhibition: series mostly up to about 120 µM. Summed up: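 CYP2C9 activity was measured with a P450-Glo proluciferin substrate. Enzyme–substrate mix was held with compound for 10 min at room temperature, then NADPH regeneration solution was added for 1 h at 37C. Luciferin product was read as luminescence.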
Sequence of Cytochrome P450 2C9 (Homo sapiens) (P11712 whole entry, looked up): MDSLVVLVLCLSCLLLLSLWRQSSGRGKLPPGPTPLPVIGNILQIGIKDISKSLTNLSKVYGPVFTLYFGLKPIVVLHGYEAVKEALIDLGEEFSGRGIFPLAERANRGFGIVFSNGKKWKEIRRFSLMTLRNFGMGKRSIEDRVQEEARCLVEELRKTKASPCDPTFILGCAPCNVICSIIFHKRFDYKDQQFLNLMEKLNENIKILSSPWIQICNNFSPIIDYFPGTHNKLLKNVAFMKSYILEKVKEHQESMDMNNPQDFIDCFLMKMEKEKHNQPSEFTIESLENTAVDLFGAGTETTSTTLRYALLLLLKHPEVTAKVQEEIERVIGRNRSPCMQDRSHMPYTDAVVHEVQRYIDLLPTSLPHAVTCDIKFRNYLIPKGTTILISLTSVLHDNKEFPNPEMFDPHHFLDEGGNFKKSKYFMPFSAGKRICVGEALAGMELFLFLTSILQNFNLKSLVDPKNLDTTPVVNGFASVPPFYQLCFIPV

Test [9] deals with Cytochrome P450 1A2 (Homo sapiens) (UniProt P05177). In words: Cytochrome P450 Family 1 Subfamily A Member 2 (CYP1A2) small molecule antagonists: luciferase reporter qHTS assay (AID 1671199). Further: nearly all actives have a fitted effect of over 50% in size. Further: potency means the concentration at half of the fitted maximal effect. On activity change, negative = inhibition: series mostly up to about 120 µM. An outline of the steps:
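P450-Glo CYP1A2, 1536-well qHTS: enzyme/proluciferin substrate + cpd (DMSO), 10 min RT; NADPH regen, 1 h RT; detection reagent, 20 min; luminescence, RLU.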

The target in test [10] is Voltage-gated inwardly rectifying potassium channel KCNH2 (Homo sapiens) (UniProt Q12809). In words: Human Ether-a-go-go-Related Gene (hERG) channel small molecule antagonists: fluorescence cell-based qHTS assay (AID 1671200). Summed up: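 U2OS cells expressing the channel were plated at 1000 cells/well, incubated overnight at 37 C, then loaded with FluxOR II thallium-sensitive dye for 1 h at room temperature in the dark, with a further 10 min at room temperature before stimulation.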
Sequence of Voltage-gated inwardly rectifying potassium channel KCNH2 (Homo sapiens) (Q12809 whole entry, looked up): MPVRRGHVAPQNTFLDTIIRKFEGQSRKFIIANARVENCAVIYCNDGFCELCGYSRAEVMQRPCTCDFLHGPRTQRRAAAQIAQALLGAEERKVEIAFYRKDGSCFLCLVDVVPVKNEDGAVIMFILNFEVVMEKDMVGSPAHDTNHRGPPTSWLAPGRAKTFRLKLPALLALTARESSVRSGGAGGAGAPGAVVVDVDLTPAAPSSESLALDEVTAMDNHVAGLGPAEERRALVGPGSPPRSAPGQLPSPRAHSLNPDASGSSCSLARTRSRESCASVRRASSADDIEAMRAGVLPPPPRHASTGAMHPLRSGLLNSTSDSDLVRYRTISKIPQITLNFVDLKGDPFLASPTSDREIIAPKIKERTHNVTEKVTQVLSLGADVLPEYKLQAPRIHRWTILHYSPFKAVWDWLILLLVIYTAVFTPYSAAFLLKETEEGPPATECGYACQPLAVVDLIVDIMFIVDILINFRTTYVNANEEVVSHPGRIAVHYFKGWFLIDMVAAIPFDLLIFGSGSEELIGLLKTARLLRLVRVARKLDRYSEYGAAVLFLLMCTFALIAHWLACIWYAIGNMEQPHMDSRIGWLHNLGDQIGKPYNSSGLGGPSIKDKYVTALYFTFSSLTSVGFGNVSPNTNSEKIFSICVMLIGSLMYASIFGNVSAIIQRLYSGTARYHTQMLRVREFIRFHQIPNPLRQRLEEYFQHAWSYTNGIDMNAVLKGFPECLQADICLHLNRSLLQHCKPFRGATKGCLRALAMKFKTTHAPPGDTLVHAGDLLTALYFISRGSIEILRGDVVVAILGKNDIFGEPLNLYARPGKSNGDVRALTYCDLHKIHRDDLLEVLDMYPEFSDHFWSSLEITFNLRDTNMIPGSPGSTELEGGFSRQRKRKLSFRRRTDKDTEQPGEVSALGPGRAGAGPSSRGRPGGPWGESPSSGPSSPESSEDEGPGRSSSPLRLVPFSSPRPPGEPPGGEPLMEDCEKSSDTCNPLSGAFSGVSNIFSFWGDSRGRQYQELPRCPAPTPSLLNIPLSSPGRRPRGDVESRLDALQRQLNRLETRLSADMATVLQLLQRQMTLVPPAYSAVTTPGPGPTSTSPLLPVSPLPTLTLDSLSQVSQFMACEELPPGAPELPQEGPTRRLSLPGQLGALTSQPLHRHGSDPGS
Background: hERG is a cardiac potassium channel; its block is linked to QT prolongation.

Test [11] addresses Cytochrome P450 3A4 (Homo sapiens) (UniProt P08684). In words: Cytochrome P450 Family 3 Subfamily A Member 4 (CYP3A4) small molecule antagonists: luciferase reporter qHTS assay (AID 1671201). Summed up: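 P450-Glo CYP3A4 system with proluciferin substrate; compounds preincubated 10 min RT with enzyme-substrate mix, then NADPH regeneration added for 1 h RT. Detection reagent 20 min, luminescence read as relative luminescence units.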

Test [12] is described as follows: Caspase-3/7 induction in CHO-K1 cells by small molecules, qHTS assay (AID 1346980). Further: nearly all actives have a fitted effect of over 15% in size. Summed up: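 Wild-type cells were seeded at 1,500 per well and settled 5 hr at 37 C, 5% CO2, then exposed to DMSO-dissolved compounds for 17 hr. Caspase-Glo 3/7 reagent was added, and luminescence was read after 30min at room temperature.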

SMILES strings stand for the structures. Unmarked numbers belong to inactive results. Records with an inconclusive call do not appear. Activity calls are given as the source filed them. The call rests on the fitted dose curve; in most records, active means well fitted curve in the direction sought with a large enough effect in the repeat runs; inconclusive means weak or mixed curves; inactive means no such curve, though single readings can be large; an effect the other way counts as inactive or inconclusive.
On the % scale 0 is the no-effect control and ±100 the full control effect.

Sequence of Nuclear receptor subfamily 1 group I member 2 (Homo sapiens) (O75469 whole entry, looked up): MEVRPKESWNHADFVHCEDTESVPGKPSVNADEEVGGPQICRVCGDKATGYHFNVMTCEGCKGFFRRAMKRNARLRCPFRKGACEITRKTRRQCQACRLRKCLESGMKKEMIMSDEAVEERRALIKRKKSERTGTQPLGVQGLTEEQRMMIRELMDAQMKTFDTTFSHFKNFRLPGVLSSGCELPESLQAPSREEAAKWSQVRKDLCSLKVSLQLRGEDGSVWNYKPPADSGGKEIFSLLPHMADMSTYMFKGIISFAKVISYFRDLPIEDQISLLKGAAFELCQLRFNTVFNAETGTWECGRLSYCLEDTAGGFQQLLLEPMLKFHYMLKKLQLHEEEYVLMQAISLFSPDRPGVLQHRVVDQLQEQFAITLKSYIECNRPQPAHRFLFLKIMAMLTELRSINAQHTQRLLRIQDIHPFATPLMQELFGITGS
Sequence of Cytochrome P450 1A2 (Homo sapiens) (P05177 whole entry, looked up): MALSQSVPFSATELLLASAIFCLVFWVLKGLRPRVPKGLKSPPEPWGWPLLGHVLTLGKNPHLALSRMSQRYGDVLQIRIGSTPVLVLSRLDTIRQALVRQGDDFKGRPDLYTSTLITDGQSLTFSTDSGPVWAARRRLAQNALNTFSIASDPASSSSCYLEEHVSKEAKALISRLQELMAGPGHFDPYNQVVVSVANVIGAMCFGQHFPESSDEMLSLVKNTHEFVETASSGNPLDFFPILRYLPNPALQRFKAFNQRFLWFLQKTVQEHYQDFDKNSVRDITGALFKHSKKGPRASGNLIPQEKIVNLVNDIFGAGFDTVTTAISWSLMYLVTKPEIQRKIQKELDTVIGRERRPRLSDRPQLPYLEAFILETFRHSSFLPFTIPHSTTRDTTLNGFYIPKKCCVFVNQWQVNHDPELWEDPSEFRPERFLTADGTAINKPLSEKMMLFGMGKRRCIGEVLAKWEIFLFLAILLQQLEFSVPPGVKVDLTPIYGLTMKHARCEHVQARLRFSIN
Sequence of Cytochrome P450 2D6 (Homo sapiens) (P10635 whole entry, looked up): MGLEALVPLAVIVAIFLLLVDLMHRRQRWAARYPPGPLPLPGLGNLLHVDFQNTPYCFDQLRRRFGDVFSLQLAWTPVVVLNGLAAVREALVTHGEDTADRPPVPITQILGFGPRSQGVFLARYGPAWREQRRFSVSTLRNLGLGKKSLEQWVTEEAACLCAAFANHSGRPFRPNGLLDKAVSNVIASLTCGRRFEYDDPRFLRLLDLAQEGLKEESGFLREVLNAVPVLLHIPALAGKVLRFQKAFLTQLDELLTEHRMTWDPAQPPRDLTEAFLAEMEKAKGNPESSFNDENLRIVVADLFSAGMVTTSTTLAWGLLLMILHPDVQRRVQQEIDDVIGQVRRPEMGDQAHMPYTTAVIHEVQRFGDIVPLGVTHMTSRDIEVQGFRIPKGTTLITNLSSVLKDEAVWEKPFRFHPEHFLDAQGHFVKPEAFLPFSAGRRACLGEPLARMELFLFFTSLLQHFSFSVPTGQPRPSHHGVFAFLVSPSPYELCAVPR
Sequence of Cytochrome P450 3A4 (Homo sapiens) (P08684 whole entry, looked up): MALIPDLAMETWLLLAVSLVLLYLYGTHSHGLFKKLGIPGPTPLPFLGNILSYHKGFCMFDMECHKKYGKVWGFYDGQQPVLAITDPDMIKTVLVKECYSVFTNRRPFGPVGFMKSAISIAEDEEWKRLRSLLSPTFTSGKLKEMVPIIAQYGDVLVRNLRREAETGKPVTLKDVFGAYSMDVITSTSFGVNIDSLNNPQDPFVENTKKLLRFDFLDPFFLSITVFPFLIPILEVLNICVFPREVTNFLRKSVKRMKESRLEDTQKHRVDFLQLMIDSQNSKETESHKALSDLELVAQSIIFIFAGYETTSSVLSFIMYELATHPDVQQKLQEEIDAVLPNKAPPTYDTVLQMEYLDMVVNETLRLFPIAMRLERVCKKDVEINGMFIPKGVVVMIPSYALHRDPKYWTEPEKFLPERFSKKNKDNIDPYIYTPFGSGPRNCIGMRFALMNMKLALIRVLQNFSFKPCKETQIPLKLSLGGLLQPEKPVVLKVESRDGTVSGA

Take `CCCCCCCC/C=C\CCCCCCCC(=O)OC`: the Potency entry in [1], in [2], in test [3], in [4], in test [5] and in test [6] was “inactive” in each case. Also, the Potency result in test [7], in test [8], in test [10] and in test [11] was “inactive” throughout. Besides, the Potency in test [9] was 31.8 µM (active).

For `CCCCCCOC(=O)C(C)C`, the Potency entry in [1], in test [2], in test [3], in test [4], in [5] and in [8] was “inactive” each time. In addition, in [10], the Potency entry is “inactive”. Also, the call in test [12] was inactive.

For `Cc1ccccc1N1C(=O)c2cc(S(N)(=O)=O)c(Cl)cc2NC1C` (stereo not drawn), the Potency result in [1], in test [2], in test [3], in [4], in test [7] and in test [9] was “inactive” in each case. Further, the Potency result in test [10] was “inactive”. The compound was classed as inactive in test [12]. In addition, the Potency in test [5] is 5.31 µM (active).

On to `O=C(CCCCCCCCC#CI)Oc1ccccc1`, for which the Potency result in test [1], in [2], in test [3], in test [10] and in test [11] was “inactive” throughout. Further, the outcome in [12] was inactive. For the same compound, in test [8], the Potency was 17.4 µM (active).

Consider `O=S(=O)(c1ccccc1)c1ccc(Cl)cc1`, for which the Potency entry in test [1], in test [2], in test [3], in test [4], in test [8] and in test [10] was “inactive” in each case. Also, the outcome in test [12] was inactive. Besides, the values for the Potency in [5], in test [7] and in test [9] were 30.6 µM (active), 3.99 µM (active) and 44.8 µM (active), respectively.

For `CC(C)C(OC(=O)c1ccccc1)C(C)(C)COC(=O)c1ccccc1` (stereo not drawn), the Potency result in test [1], in test [2], in [3], in test [4], in test [6] and in test [11] was “inactive” in each case. Moreover, the call in [12] was inactive. Moreover, the Potency is 6.33 µM (active) in [7] and 35.6 µM (active) in test [9].

Take `Fc1ccccc1[C@@H](F)COC1CCC(Nc2ncnc3[nH]ncc23)CC1` (stereo partly drawn): the Potency in [1] was 27.3 µM (active); in test [3], 30.6 µM (active); in test [7], 79.6 µM (active); in test [8], 31.7 µM (active). Moreover, the Potency result in test [2], in test [5], in test [9] and in [10] was “inactive” throughout. Also, the result in test [12] was inactive.

In the case of `N#C[C@@H]1C[C@@H]2C[C@@H]2N1C(=O)[C@@H](N)C12CC3CC(CC(O)(C3)C1)C2`, the Potency result in test [1], in test [2], in test [3], in test [4], in [5] and in [8] was “inactive” each time. The Potency entry in [9] and in test [11] was “inactive” in each case. In test [12], the outcome was inactive. In addition, the Potency in [6] is 38.9 µM (active).

For the compound `[O]=[Bi]`, the activity change, negative = cytotoxicity was 1.27% [at 8.39 µM] in [1], -0.807% [at 8.39 µM] in test [3] and -1.33% [at 8.39 µM] in test [4]. Moreover, the caspase activation in test [2] is -1.09% [at 8.39 µM]. Moreover, in [12], the caspase-3/7 activation was -0.359% [at 8.39 µM]. The activity change, negative = inhibition is -0.389% [at 10.5 µM] in test [6]; -17.2% [at 10.5 µM] in test [7]; 1.73% [at 10.5 µM] in test [8]; -11% [at 10.5 µM] in test [9]; -0.289% [at 6.97 µM] in [10]; 0.199% [at 10.5 µM] in test [11].

Regarding `CC(C)CCCCCCOC(=O)CCCCC(=O)OCCCCCCC(C)C`, the Potency entry in test [1], in test [2], in test [3], in [4], in [5] and in test [6] was “inactive” throughout. Also, the Potency entry in test [10] and in test [11] was “inactive” throughout. In addition, the call in test [12] was inactive.
